Unmarked numbers belong to inactive results.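 How the source made its calls: active = MAPPIT score above the 99th percentile of random reference set scores in the same batch; inactive = at or below it.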
How the values were obtained:
Assay in all cases: MAPPIT interaction score (arbitrary units); higher = stronger binary interaction signal, active = hit call of the paper
Or49b = conditions: MAPPIT configuration: N-N; pair source set: DPIM
Su(var)2-10 = conditions: MAPPIT configuration: N-N; pair source set: DPIM
Not3 = conditions: MAPPIT configuration: N-N; pair source set: Finley_Y2H
Nup62 = conditions: MAPPIT configuration: N-N; pair source set: Finley_Y2H
PHDP = conditions: MAPPIT configuration: N-N; pair source set: Curagen_low_conf
Mzt1 = conditions: MAPPIT configuration: N-N; pair source set: RRS
Nacalpha = conditions: MAPPIT configuration: N-N; pair source set: DPIM
Nup153 = conditions: MAPPIT configuration: N-N; pair source set: DPIM
Pen = conditions: MAPPIT configuration: N-N; pair source set: Lit-BM-16
ND-ACP = conditions: MAPPIT configuration: N-N; pair source set: Lit-BS-16
Nup50 = conditions: MAPPIT configuration: N-N; pair source set: DPIM
Nnk = conditions: MAPPIT configuration: N-N; pair source set: Curagen_high_conf
Naa30A = conditions: MAPPIT configuration: N-N; pair source set: Curagen_high_conf
Nedd4 = conditions: pair source set: Lit-BM-16
Nup107 = conditions: MAPPIT configuration: N-C; pair source set: screen_4
dgt6 = conditions: pair source set: Lit-BM-16
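Further: HEK293T cells with Epo stimulation, STAT-responsive firefly luciferase reporter, fold induction versus unstimulated cells divided by the larger fold induction of two negative controls lacking either bait or prey.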

B1: Atx2 (protein)
chain: MNNNSKRKTRPTGGGASGGISRYNSNDNSLRPTNNKAGAGGGNGGAAVRPSAQGVYNNTFFMHSATALVGSVVEVRLRSGNIYEGVFRTFSGNFDIALELPACIKSKNLPEEGKVPKHIIFPADTVVTIVAKDFDSQYATAGAFQTDGAISDKCNGARPDEKELEPWDSGANGDIDIELDSAANGWDPNEMFRKNENTFGVTSTFDDSLASYTVPLDKGDSLEFKEAEAKAEKLAAEIENNPTCRDRLDLENGDEEALFAAVERPSTEQDQRGDRGDRERNDRDREREERDRDRDRDRGNKPRGAGDFQLRETMSSDRYITKQTRSITGPQLSHVGMSSQGSGRDRDTRGDGSMMMQSGGGSGQGGSTQSTAALMLAGGLKGVGPAPSANASADSSSKYSGGSMVKRKTVPQGGKVMRNNVPTGGSNVSVSQGGNGNSVGQNKGGYQPSMGMPSQYSYQGNSQIMHGSSQYRNQSHMGGANKLNGDSNANTNKPLPQRQMRQYQGSQSNSSLNYGGEPQSLGKPVHGSHGGHPGQNSNSPPLQTAGPQQQQQQQQQQQQQQQQQQPPQQQQHQNIQPQGQNTQPARQVRTRDNQMQELRQFGQDFQLAPSNTSPPQQQQQQQQQQQQHQVQQQQQRALQQSASPPQQQQQQQQQQQHVVLHQVPQTHLHQAALSQPHYVPQQQPQQAPLPQQQHVPHHMQQKAQQQQLVETQHQHVQKQHQSQPQVQQPPPQLLQDPSQQPLPIYHTMPPPQTSPVVVTSPVLLEQPPPQPMPVVQQQQTQQLATPKPEVSPAPPSSNTTTPTGIASTPTAGVIASAGSEKTTPAAPTPTSNSATVPTGTAATAGGATGTTPVVKKHVLNPSAKPFTPRGPSTPNPSRPHTPQTPVPMTNIYTTTGGHVPPAANQPIYVMQPQHPFPPQTHPQAGQPPRLRRSNYPPMAASQMHVSASAATGQPLITAGPIPQFIQYGHAPHQQQFQSHTYAPMQMRVYPDQPQQLQFMTQTPQSTTPSPGQPHQQFHPPPQPSPAGGGPQPAFTPPTQAATYQLMCVHPQSLLANHYFPPPTPQHPQQNQQQYQIVMQQHQPQ
MAPPIT interaction score (Or49b): -0.465
MAPPIT interaction score (Su(var)2-10): 0.0668

B2: Rga (protein)
chain: MANLNFQQPPRSIANAALAGRTTGGFGGSSLAGHVTPTSGMFQTDFANSYPGTANYGQAPQQQQQQQQQPQLSPNRNAQLSVGGPAISSGNRNANLFGQRQFVERRAMQGLGSGPMSNMGNFMQTGRGGYGTGGGGGGPLNNFHVFGGGGGSDTSTPALLDPTEFPSLTNARGQNDQTLPQSNPLQPPGSKPYGNFFTSFGMVKQPTSEQSEFTMSNEDFPALPGTQNSDGTTNAVGSVAGTGGSGGASTENHLDGTEKPMNSIVVSGSASGSSGSNVGVVGGNGLGAVGSGIGGLAVGGGGGAGSSGGGGVGGNAASGVVGGSHVGLVGSNSGIGGVNSVPNSNAMMGVGGGLGSGSGSSGSGAGGEHLNDNSSNDKLVKSGVQTSPDGKVTNIPATMVNNQFGMVGLLTFIRAAETDPNLVTLSLGTDLTGLGLNLNSQESLHTTFAGPFVAQPCRAQDVEFNVPPEYLINFAIRDKLTAPVLKKLQEDLLFFLFYTNIGDMMQLMAAAELHSREWRYHVEEKIWITRIPGIDQYEKNGTKERGTFYYFDAQSWKRLSKVFQIDPEKLDKCPNISAFMNGQSV
MAPPIT interaction score (Not3): 0.172

B3: Nup54 (protein)
chain: MSFFGSNTSLGATSTPAKTTGGLFGSPFGGTAATSQPAPAFGAQATSTPAFGAQPATSAFGAGSAFGATAAAPAFGAATGTSAFGGSAFGSTPAFGAATTTTAGTGLGGGGFGGFGAAPATSQAGLFGAPATSAAPPAFSGFGQQAAASTAPASGFSGFGTTTTSAPAFGGFGTSQSTGFGGGAFGSTFGKPANTTVTPGFGGFGGTSFMLGQPQQQPAPISADEAFAQSILNVSIFGDERDKIVAKWNYLQATWGTGKMFYSQSAAPVDITPENVMCRFKAIGYSRMPGKDNKLGLVALNFCRELSAVKPHQQQVIQTLHSLFGSKPNMLVHIDSIKELENKKCQIVIYVEEKLQHAPNESKRILATELSNYLNQATLKPQLNNLGVVEALALVLPDEDQLREYLENPPRGVDPRMWRQANSDNPDPTLYIPVPMVGFNDLKWRVKCQEQETDTHALYIKKVESELTELKKRHATATAKILEHKRKLAELSHRILRIIVKQECTRKVGTSLTPEEEALRTKLQNMLAVVSAPTQFKGRLSELLSQMRMQRNQFAANGGAEYALDKEAEDEMKTFLTMQQRAMEVLSDTVNKDLRALDVIIKGLPELRQS
MAPPIT interaction score (Nup62): 5.79 (active)
MAPPIT interaction score (PHDP): -0.274

B4: Ror (protein)
chain: MNKYSAFIVCISLVLLFTKKDVGSHNVDSRIYGFQQSSGICHIYNGTICRDVLSNAHVFVSPNLTMNDLEERLKAAYGVIKESKDMNANCRMYALPSLCFSSMPICRTPERTNLLYFANVATNAKQLKNVSIRRKRTKSKDIKNISIFKKKSTIYEDVFSTDISSKYPPTRESENLKRICREECELLENELCQKEYAIAKRHPVIGMVGVEDCQKLPQHKDCLSLGITIEVDKTENCYWEDGSTYRGVANVSASGKPCLRWSWLMKEISDFPELIGQNYCRNPGSVENSPWCFVDSSRERIIELCDIPKCADKIWIAIVGTTAAIILIFIIIFAIILFKRRTIMHYGMRNIHNINTPSADKNIYGNSQLNNAQDAGRGNLGNLSDHVALNSKLIERNTLLRINHFTLQDVEFLEELGEGAFGKVYKGQLLQPNKTTITVAIKALKENASVKTQQDFKREIELISDLKHQNIVCILGVVLNKEPYCMLFEYMANGDLHEFLISNSPTEGKSLSQLEFLQIALQISEGMQYLSAHHYVHRDLAARNCLVNEGLVVKISDFGLSRDIYSSDYYRVQSKSLLPVRWMPSESILYGKFTTESDVWSFGVVLWEIYSYGMQPYYGFSNQEVINLIRSRQLLSAPENCPTAVYSLMIECWHEQSVKRPTFTDISNRLKTWHEGHFKASNPEM
MAPPIT interaction score (Mzt1): -0.491

B5: eIF3j (protein)
chain: MADDWESAADSEVVIRPTAAASVNKWEGEDEDEDIKDSWEDEEEKKDEEKPTKTEAPAKPKPNKALKAKLEQQALLEEEAEAKRLANLSPAEKLAEKLRLQKIQEASDLKHAQEAFGVTSTCGGLDAFNPETKEEFKEFGATLSWKVGQFRESEHFPQFVEDLVRSLCVNLSAADIKKVKMNVEILHSEKLKLEKANAKKPAGKGKGKVTLRTENDDIDGYQKYGNDFTEDYDDFM
MAPPIT interaction score (Nacalpha): 0.261

B6: Nup50 (protein)
chain: MAGKRQATSNLNHENWDLEEEPEERGTFRTATEEELKTRVIKKARRKIAGGSSAAEEDGAEEKTAEPKSVFSGFSGFGKPAASPAAGSPFSFLANVTAPATTSSSEPKKSAFSFGFSSSSSSADRPVSTSICGTASTSSTAPSPLPAKESTSTVDGAKPTTSIFGNISAAKKESSEAKTSSSSTSLTSTMETSEYRESVADLNRSVIKFLQDQMGKSPYCILTPVFKNYDEHLKDLQDEESARTNSTKSKTAQARSQEPVAKVSRASSPPKAATTFTFGKPSAPIGASVSPLAKKPNCTITSGGTTTTTATPLVSFGSTASFTAPVPSSSSIFSLTAKPTGEAKSDDTPKSSIFSFGAKDTTTKKDEPNFSAPKTNGFSFGLKSNNDDKPSTSLFAGFGKAPGGAGDGAKGFSFTNSATPFSLGNIHPPAAAAAPAEEEKEEDTPPKVEFKQVVEDDAIYSKRCKVFIKKDKDFGDRGVGTLYLKPVKDSEKIQLLVRADTNLGNILVNLILSKGIPCQRMGKNNVLMVCVPTPEDSKATSLLLRVKTGDEADDLLEKIKEHIK
MAPPIT interaction score (Nup153): 0.802
MAPPIT interaction score (Pen): 3.66 (active)

B7: DENR (protein)
chain: MTNEDVGTNSVADRLQLGPREGVTYPIQMKYCGHCTMPIEYCEYYPEYEKCKEWLELHMPDDFERLKIEEEAAAADGTDDDKKRQKRGGKGLLRVKKKEDVPKRICVSRAARGKKKSVTVVTGLSTFDIDLKVAAKFFGTKFACGSSVTGDDEIVIQGDVKDDLFDVIPEKWAEIDEDVIEDLGDQKRT
MAPPIT interaction score (ND-ACP): 1.72

B8: Nubp2 (protein)
chain: MLDKVKNVIVVLSGKGGVGKSTVSTQLSLALRKNGFKVGLLDIDLCGPSVPYLLGLEGRDIFQCDDGWVPVYTDESQTLAVMSIGFLLKNREDPVIWRGPKKTMMIRQFLTDVRWDELDYLIIDTPPGTSDEHITVMECLKEVGCHGAIIVTTPQEVALDDVRKEITFCKKTGINILGIVENMSGFVCPHCTSCTNIFSSNGGVSLATYAQVPHLGTLPIDPRVGILAGTTTSVLDELPDSTTAEVLTHIVEKLKTMLVS
MAPPIT interaction score (Nup50): -0.182

B9: mei-S332 (protein)
chain: MGSKVEQQYKLLNAELMDQVQKQRLEIGEYRKRVISLEREIMDIREEHVLQNHRQRMENISIVRSLMLSLNVDSDSLAVRQEPAPAAQINRPSGPRRSSREICKDMRRTCALARTTRPISPRRSSSVTSTVSSTSRRSSAEVQSEVVTTRIPEDRRANKPTPPPRRPAELVFDEDDSDDDFDEAVSPVEETQTEQNEENNRLFSIIEENGSEGESTDSSSSCEAIYCDTTFESSPPNAQVTVTPSGRALREVDTNIPVAVSLSRGKETGKGSWLAISVAVEDSPQEPSIQCPRLAVTRPSQSSGIFPDVNGLTPRRSLFNGIGKMAGSTSTPKSFLVEEMPSIRTRSRTAANKKSENTDMSSSFCNNSARPSRSCRPTSLVEPSLKNKLRNGSKGKAKAKK
MAPPIT interaction score (Nnk): -0.26

B10: Naa35 (protein)
chain: MYPSTLPAEADPSTMNGSSVAEPPDFQAATAAAAAAARASSLEQDEWSVGECGFLDPDVQRTMRSGSAAEDITQYPMHGWVDVTKEFHDACAELQPGELAQDMLFGLFEAMSAIEIMDPKMDVGMGFDKQDLPPPSFEAAIATGAIKLDDLTPSELIGIYDALFSCLVSWLEGNSMDQVLFTCLYLHAPAQIKDKALRVFCTAVRNLIVVIKKIIAVAAVNEEEDFQLYGNSALLAAEKAQPATVYSSLKDVEDELIRKCKKLTSTEDWMAVVHRLRFMRHLFQVIYHVEQMASNDTVDDKVDIYKILLVASEMLPGIRNTLDRGTQPEKGSDAPNPMGFSPRIHDRSQPPAFPRSIKIRDRPSSYQFLEEMISRFKYACKVTKYKDYYSALNFFIEYSKKSGQCILSRSVLQTLFSANMRMAHGKLPMKQFLRHSVQVFNSPPVLNAKHPVAADPKVQQHLENFFRYCINMNTFTQFIRICGFNRARQRDKLARLIENFDTIQVDAARLDSMMNQLANERAMEGNEPMATALKHSTHFSTWVLYNCFRAMLIFLMSGFELELYAVHEFLYIYWYPYEFLIGFLVSALTRTENILLAQEEYAEHQSKTQSGGSGAAKNRKAAKPKKNKKTQRPYRAEIVFYHALLSLCGGMYKAMGALTKDGRVRLPLSKFDNEEIRYNRRFLPFATLTSPPPVSYAEFKNVREHMMRHSVEDLYTYAAKHFDQARNVLESIQNPDQEMLDLLQIARTNFVVMNVLARGHQKEVKRQPEFDFSKHSYFPIIKLK
MAPPIT interaction score (Naa30A): 3.72 (active)

B11: comm (protein)
chain: MISTTDYPTVETTTTAEELYAEYISAPASSMSPAAIAEHLQQNQITFEIPSAHDLRHIDALNSFNALLQRIGNAAVSYDPAPPSGWSPDGSISTEQLSKSVVLDLADLRDRSEESGESSWWSQIFGDADMHVIINYLWIGVVSSLVILSLVFILFSCYFYRKFRTWKKCNKDIRAQIHAASDSYSSHLVGCDASRLLLHQQMQHPHHRSSEAGFYQIESPPCYTIATGLPSYDEALHHQPRHFAYGMKFVYPSLAAVHHHHHCISNWEKQEPLNKLQKCKLSAAAAVEEDKADSSSSTSASASPSSSESSNLATATPAICINMPSGRQDEEVDNSDSDSAIAVAVAVAQSLQPAAPADDDCASLVVVVAA
MAPPIT interaction score (Nedd4; MAPPIT configuration: N-C): 1.86
MAPPIT interaction score (Nedd4; MAPPIT configuration: N-N): -0.264

B12: dgt4 (protein)
chain: METPPTPTTTTPPSLTTEGTMDDIQYLLHLEAMRRFQEDSRNVKRQVEEQVRIWLDAKCEYQRDFGRLARLLKCGALQAAVDAHRVSDVNQVDQAAKDIASLRSKLGSDLRPAILDSNDVKQCLEHLNTTHKPRLNLCRQQREFAQNQEALRSLRTAVDGLENGMEMGMIQAMDRLVEDLLPPRETNN
MAPPIT interaction score (Nup107): 1.57
MAPPIT interaction score (dgt6; MAPPIT configuration: N-C): 1.64
MAPPIT interaction score (dgt6; MAPPIT configuration: N-N): 4.36 (active)

— the supplement of paper PMC10105736
